Among the test systems are EIF2AK1; EPHA1; EPHA2; EPHA3; EPHA4; EPHA5; EPHA6; EPHA7; EPHA8; EPHB1; EPHB2; EPHB3; EPHB4; EPHB6; ERBB2; ERBB3; ERBB4.
Holding throughout (details): concentration: 1 μM, replicates: in singlicate; n = 1
Another experiment concerns T1, ERK1.
T1 construct: gene MAPK3

The next experiment deals with T2, ERK2.
T2 construct: gene MAPK1

The subject of another experiment is T3, ERK3.
T3 construct: gene MAPK6

Each structure is given as a SMILES string.
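Note: KINOMEscan kinase panel screen.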

In the case of `C[C@H]1CC[C@@H](C(=O)Nc2ccccc2)CN1c1cc(-c2ccc3c(N)n[nH]c3c2)nc(N)n1` [GSK2283293], the “%Inh” value in the experiment with EIF2AK1 came out at 10%; in the experiment on EPHA1 it was 0%; in the experiment with EPHA2, 11%; in the experiment with EPHA3, 0%; in the experiment on EPHA4, 3%; in the experiment on EPHA5 it was 0%. Also, the “%Inh” value amounted to 15% in the experiment on EPHA6; 6% in the experiment with EPHA7; 23% in the experiment with EPHA8; 22% with EPHB1; 0% with EPHB2; 24% in the experiment on EPHB3. The “%Inh” value with EPHB4 came to 12%; in the experiment on EPHB6, 13%; with ERBB2, 25%; with ERBB3, 0%; with ERBB4, 39%; in the experiment on ERK1, 0%. The “%Inh” value in the experiment with ERK2 is 2%; in the experiment with ERK3, 4%.
For the molecule `CC(C)(C)c1ccc(-n2cnc3c(N)ncnc32)cc1` [SKF-97263], the “%Inh” value was found to be 0% in the experiment on EIF2AK1; 14% in the experiment with EPHA1; 23% in the experiment with EPHA2; 0% in the experiment with EPHA3; 27% with EPHA4; 0% in the experiment with EPHA5. In addition, the “%Inh” value worked out at 28% in the experiment with EPHA6; 8% in the experiment on EPHA7; 16% with EPHA8; 3% with EPHB1; 17% in the experiment on EPHB2; 31% in the experiment on EPHB3. The “%Inh” value in the experiment on EPHB4 is recorded as 15%; in the experiment with EPHB6, 9%; in the experiment with ERBB2 it was 29%; with ERBB3 it was 0%; with ERBB4, 0%; in the experiment on ERK1, 7%. The “%Inh” value in the experiment on ERK2 and with ERK3 was 0% throughout.
Take `NC(=O)c1sc(-n2cnc3ccccc32)cc1OCc1ccccc1F` [GSK1024306]: the “%Inh” value in the experiment on EIF2AK1 is 0%; in the experiment on EPHA1, 2%; in the experiment with EPHA2, 0%; with EPHA3, 5%; in the experiment with EPHA4, 0%; in the experiment with EPHA5 it was 0%. Also, the “%Inh” value is listed as 0% with EPHA6; 0% in the experiment on EPHA7; 19% with EPHA8; 0% with EPHB1; 0% in the experiment on EPHB2; 1% in the experiment with EPHB3. Besides, the “%Inh” value was determined as 0% in the experiment on EPHB4; 8% in the experiment with EPHB6; 47% in the experiment with ERBB2; 18% in the experiment on ERBB3; 25% in the experiment with ERBB4; 0% with ERK1. The “%Inh” value in the experiment on ERK2 and in the experiment on ERK3 was 0% each time.
On to `Cl.Fc1ccccc1COc1ccc(Nc2ncnc3ccc(-c4nnc(C(F)(F)F)o4)cc23)cc1Cl` [GW424170], for which the “%Inh” value in the experiment on EIF2AK1 is 0%; in the experiment on EPHA1, 19%; in the experiment on EPHA2, 0%; in the experiment on EPHA3, 0%; with EPHA4 it was 3%; in the experiment with EPHA5, 0%. Further, the “%Inh” value was found to be 0% with EPHA6; 3% in the experiment with EPHA7; 0% in the experiment on EPHA8; 19% with EPHB1; 0% in the experiment on EPHB2; 2% in the experiment on EPHB3. Besides, the “%Inh” value in the experiment on EPHB4 stood at 0%; with EPHB6, 0%; in the experiment with ERBB2 it was 96.7%; with ERBB3, 0%; with ERBB4, 70%; in the experiment with ERK1, 0%. Also, the “%Inh” value is listed as 0% in the experiment on ERK2 and 7% in the experiment on ERK3.
Take `Fc1ccc(Nc2nccc(-c3c(-c4ccc(Cl)cc4)nn4ncccc34)n2)cc1F` [GW829058]: the “%Inh” value with EIF2AK1 amounted to 0%; in the experiment on EPHA1, 13%; in the experiment on EPHA2, 3%; with EPHA3, 27%; in the experiment on EPHA4 it was 12%; in the experiment with EPHA5, 24%. The “%Inh” value in the experiment with EPHA6 was determined as 15%; in the experiment on EPHA7 it was 8%; with EPHA8, 9%; with EPHB1, 20%; in the experiment with EPHB2, 17%; in the experiment with EPHB3, 15%. The “%Inh” value was 14% with EPHB4; 23% in the experiment on EPHB6; 21% in the experiment on ERBB2; 36% in the experiment on ERBB3; 0% with ERBB4; 6% in the experiment on ERK1. Further, the “%Inh” value in the experiment with ERK2 was determined as 28%; in the experiment with ERK3, 0%.
`Clc1ccc(-c2cc(-c3c[nH]nc3-c3ccccn3)ccn2)cc1` [GW681251]: the “%Inh” value with EIF2AK1 came out at 0%; in the experiment on EPHA1 it was 0%; with EPHA2, 8%; in the experiment with EPHA3, 0%; in the experiment with EPHA4 it was 2%; in the experiment on EPHA5, 0%. Also, the “%Inh” value amounted to 10% in the experiment on EPHA6; 0% with EPHA7; 0% with EPHA8; 7% in the experiment on EPHB1; 31% in the experiment on EPHB2; 15% in the experiment with EPHB3. In addition, the “%Inh” value with EPHB4 is given as 1%; with EPHB6, 0%; in the experiment on ERBB2, 17%; in the experiment with ERBB3 it was 0%; in the experiment on ERBB4 it was 0%; in the experiment on ERK1, 0%. Moreover, the “%Inh” value with ERK2 worked out at 0%; in the experiment on ERK3 it was 8%.
With `Fc1cccc(COc2ccc(Nc3ncnc4sc(-c5ccc[nH]5)cc34)cc2Cl)c1` [GW707818], the “%Inh” value is listed as 0% in the experiment with EIF2AK1; 0% in the experiment with EPHA1; 0% in the experiment on EPHA2; 18% in the experiment with EPHA3; 0% in the experiment on EPHA4; 0% with EPHA5. Besides, the “%Inh” value in the experiment with EPHA6 came to 0%; with EPHA7, 0%; with EPHA8 it was 4%; in the experiment on EPHB1, 1%; in the experiment with EPHB2, 15%; with EPHB3, 0%. For the same molecule, the “%Inh” value in the experiment on EPHB4 was 0%; in the experiment on EPHB6 it was 16%; in the experiment with ERBB2, 100%; in the experiment with ERBB3, 0%; in the experiment with ERBB4, 88%; in the experiment with ERK1, 0%. For the same molecule, the “%Inh” value stood at 0% in the experiment with ERK2 and 3% in the experiment on ERK3.
As for `CN1c2ccc(-c3ccc(C(=O)NCCO)cc3)cc2-c2[nH]ncc2S1(=O)=O`, the “%Inh” value in the experiment with EIF2AK1 worked out at 0%; with EPHA1 it was 11%; in the experiment on EPHA2, 27%; in the experiment on EPHA3, 14%; in the experiment on EPHA4 it was 14%; with EPHA5, 19%. Further, the “%Inh” value turned out to be 22% in the experiment on EPHA6; 3% with EPHA7; 0% in the experiment with EPHA8; 7% in the experiment with EPHB1; 20% with EPHB2; 18% with EPHB3. In addition, the “%Inh” value in the experiment with EPHB4 was 23%; with EPHB6, 54%; in the experiment with ERBB2 it was 8%; with ERBB3, 0%; in the experiment on ERBB4 it was 10%; with ERK1, 10%. Moreover, the “%Inh” value came out at 11% in the experiment with ERK2 and 5% in the experiment on ERK3.
On to `COc1ccc(Nc2nccc(N3CCC(NC(=O)c4cccc(NC(C)=O)c4)C3)n2)cc1` (stereo not shown) [GSK1379732], for which the “%Inh” value with EIF2AK1 is on record as 0%; in the experiment on EPHA1 it was 0%; in the experiment on EPHA2, 20%; in the experiment on EPHA3, 1%; in the experiment on EPHA4 it was 0%; with EPHA5, 0%. The “%Inh” value with EPHA6 is reported as 0%; with EPHA7 it was 0%; with EPHA8 it was 0%; in the experiment on EPHB1 it was 1%; in the experiment on EPHB2, 8%; in the experiment with EPHB3 it was 1%. Moreover, the “%Inh” value is 11% in the experiment on EPHB4; 16% in the experiment with EPHB6; 52% with ERBB2; 30% with ERBB3; 0% in the experiment with ERBB4; 0% with ERK1. Also, the “%Inh” value is reported as 0% in the experiment on ERK2 and 5% in the experiment on ERK3.
For the molecule `COc1ccc(-c2oc3ncnc(N)c3c2-c2ccc(OC)cc2)cc1` [SB-589132], the “%Inh” value with EIF2AK1 came out at 3%; with EPHA1, 70%; with EPHA2, 19%; in the experiment on EPHA3, 0%; in the experiment on EPHA4 it was 32%; in the experiment with EPHA5, 0%. The “%Inh” value is on record as 50% with EPHA6; 0% with EPHA7; 9% with EPHA8; 0% in the experiment with EPHB1; 0% in the experiment on EPHB2; 24% in the experiment with EPHB3. The “%Inh” value is given as 5% with EPHB4; 36% in the experiment on EPHB6; 41% with ERBB2; 46% in the experiment on ERBB3; 33% with ERBB4; 0% in the experiment with ERK1. The figures for the “%Inh” value in the experiment with ERK2 and in the experiment on ERK3 were 0% and 6%, respectively.
Take `CN1CCC(n2cnc(-c3ccc(F)cc3)c2-c2ccnc(NC3CCNCC3)n2)CC1` [SB-229482]: the “%Inh” value in the experiment with EIF2AK1 was found to be 0%; with EPHA1, 0%; with EPHA2, 5%; in the experiment on EPHA3, 18%; in the experiment on EPHA4, 7%; with EPHA5, 5%. For the same molecule, the “%Inh” value was 5% with EPHA6; 0% in the experiment with EPHA7; 0% in the experiment with EPHA8; 0% in the experiment with EPHB1; 11% in the experiment with EPHB2; 4% in the experiment on EPHB3. The “%Inh” value with EPHB4 is recorded as 0%; in the experiment with EPHB6 it was 8%; in the experiment on ERBB2, 32%; with ERBB3, 18%; in the experiment on ERBB4, 4%; in the experiment with ERK1, 0%. Also, the “%Inh” value in the experiment with ERK2 was found to be 14%; in the experiment with ERK3, 30%.

These data come from article PMC5540273 (PLoS ONE, 2017).
